Compound activity as filed in PubChem BioAssay.
CHO-K1 Ca ag – M1 agonist counterscreen hit in parental CHO-K1 cells; Fluo-8 calcium fluorescence; scaled to maximal ATP response, vehicle zero; activation, % at 3 µM; hit rate 0.48% among 360,000; AID 602248; in the data active = activation above about 15%;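 also: untransfected CHO-K1 host cells lacking M1 receptor as counterscreen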
CHO-K1 Ca PAM – nonselective activator or artifact in parental CHO-K1 calcium assay; ATP EC20, Fluo-8 calcium fluorescence; 0% at ATP EC20, 100% at ATP max; activation, % at 3 µM; hit rate 0.02% among 360,000; AID 602247;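 active = activation above the run cutoff, the mean activation of all test compounds plus 3 SD, cut at about 40% in these data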;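 also: peak over basal fluorescence ratio in a 140 s read after ATP addition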
NTR1 ag – NTR1 (human) agonism; P30989; NTR1-U2OS beta-arrestin-GFP spot imaging, agonist mode; activation, % at 20 µM; hit rate 0.17% among 330,000; AID 493036;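 active = activation at or above 40% of the spot to cytoplasm intensity ratio, with at least 20 cells analyzed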;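 also: 0% = DMSO without peptide and 100% = 100 nM NTR1 peptide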
CHO-K1 Ca antag – counter-screen for M1 antagonists: effect in parental CHO-K1 cells. inhibition, % at 3 µM. AID 602250. hit rate 0.6% among 360,000. ATP-induced calcium, Fluo-8 fluorescence;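 active = inhibition above a per-plate cutoff, the plate's mean sample inhibition plus 3 SD, cut at about 24% in these data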;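 also: 0% = DMSO plus EC80 ATP and 100% = DMSO alone without ATP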
TMEM16A inh – inhibitors of mouse TMEM16A calcium-activated chloride channel; hit rate 1.2% among 310,000; HEK293 TMEM16A/YFP iodide influx fluorescence, ionomycin; AID 588511; Q8BHY3; normalized B-score (activity score, 25-100; higher = stronger inhibition) at 10 µM;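 active = ratio plate-corrected score three or more library SD toward inhibition, starting fluorescence score within five deviations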;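 also: score derived from kinetic fluorescence span divided by baseline fluorescence per well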
Target sequence (Q8BHY3 whole entry, looked up): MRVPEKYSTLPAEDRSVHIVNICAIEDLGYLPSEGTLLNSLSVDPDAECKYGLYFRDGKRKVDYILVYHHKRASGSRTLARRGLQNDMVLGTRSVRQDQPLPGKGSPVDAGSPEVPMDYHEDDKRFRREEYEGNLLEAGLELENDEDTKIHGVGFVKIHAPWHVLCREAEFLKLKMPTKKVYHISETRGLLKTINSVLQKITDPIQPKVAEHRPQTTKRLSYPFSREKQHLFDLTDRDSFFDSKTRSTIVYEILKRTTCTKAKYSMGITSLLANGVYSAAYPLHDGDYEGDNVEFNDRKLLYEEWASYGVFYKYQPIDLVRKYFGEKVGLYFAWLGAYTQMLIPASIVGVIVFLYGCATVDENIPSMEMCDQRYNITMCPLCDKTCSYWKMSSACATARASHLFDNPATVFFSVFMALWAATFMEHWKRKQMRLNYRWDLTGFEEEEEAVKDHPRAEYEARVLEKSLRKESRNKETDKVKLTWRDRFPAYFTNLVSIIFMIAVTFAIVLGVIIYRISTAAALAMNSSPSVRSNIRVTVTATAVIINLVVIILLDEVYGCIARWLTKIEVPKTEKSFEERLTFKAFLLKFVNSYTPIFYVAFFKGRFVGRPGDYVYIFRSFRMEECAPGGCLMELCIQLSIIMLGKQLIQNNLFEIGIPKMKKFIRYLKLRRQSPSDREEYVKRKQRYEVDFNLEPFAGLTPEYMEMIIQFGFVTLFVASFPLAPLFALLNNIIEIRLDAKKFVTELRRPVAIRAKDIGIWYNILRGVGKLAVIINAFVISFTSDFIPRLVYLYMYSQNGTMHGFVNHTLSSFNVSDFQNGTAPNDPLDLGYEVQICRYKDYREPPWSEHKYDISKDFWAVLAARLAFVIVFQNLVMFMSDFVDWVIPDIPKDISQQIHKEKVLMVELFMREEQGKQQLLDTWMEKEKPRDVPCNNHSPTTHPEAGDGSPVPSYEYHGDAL
ANO1 activ – activators or potentiators of mouse TMEM16A chloride channel | AID 623877 | hit rate 0.3% among 340,000 | B-score at 10 µM | Q8BHY3 | HEK293 TMEM16A/YFP-H148Q/I152L, iodide quench fluorescence; stronger effect = lower value;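 active = fluorescence-ratio B-score plate-corrected deviation score at least 3 library SD below zero, with starting fluorescence score within 5 deviations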;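 also: channel opened by trigger with iodide after compound preincubation; score built on the fluorescence ratio of max minus min over baseline; more negative score means more quench and so TMEM16A activation or potentiation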
The depositor's hits bear a star; i = inactive; / = no result given. Most compounds without a hit are left out; they make up all but 2.2% or so of the library.

SMILES	CHO-K1 Ca ag	CHO-K1 Ca PAM	NTR1 ag	CHO-K1 Ca antag	TMEM16A inh	ANO1 activ
COCCNC(=O)CSc1nc(N)c(NC(=O)c2ccccc2F)c(=O)[nH]1	-0.2	-14.8	3.9	24.3*	i	i
O=C1N(Cc2cccc(Cl)c2)C[C@@H]2C[C@@H](c3c[nH]c4ccccc34)N3CCC[C@@]123	2.4	22.4	-1.3	2.9	i	-4.64*
CCN(CC)c1nc(C=Cc2ccc(N(C)C)cc2)c2nccnc2n1	44.6*	-3.0	/	44.5*	/	/
O=c1ccnc(SCc2ccccc2Cl)[nH]1	-0.1	-8.5	1.6	27.8*	i	i
COc1cc(-c2noc(C)c2-c2ccc(N(C)C)nc2)cc(OC)c1OC	32.4*	13.0	3.4	-7.6	i	i
Cc1nn(CC(O)COc2ccc3c(c2)CCC3)c(C)c1Br (stereo unspecified)	0.2	11.6	2.0	4.0	i	i
CCNC(=O)C1(C)CCN(Cc2csc(-c3ccccc3)n2)C1 (stereo unspecified)	0.1	4.7	/	22.6	/	/
N/C(=N\OCc1ccc([N+](=O)[O-])cc1)c1ccncc1	-0.6	-9.7	-1.9	29.8*	i	i
[O-][n+]1c2c(c3c4non(O)c4ccc31)CCCC2	13.2	4.9	4.9	-0.7	100*	i
CCOC(=O)N1CCC(NC(=O)c2ccc(Cl)cc2)CC1	0.3	2.0	0.4	-0.7	i	i
CCOC(=O)c1cnc2c(C#N)c(C)nn2c1C	-0.1	-3.7	1.2	7.0	i	-22.8*
CCOc1ccc(N2C(=O)/C(=C/c3ccco3)N(C)C2=S)cc1	-1.0	-16.9	4.6	26.7*	i	i
CCCN(CC(=O)Nc1ccccc1C)C(=O)c1cnc(C)cn1	1.3	-7.2	/	4.4	/	i
C#CCOCCOCCOCCNc1nc(N2CCN(C(=O)CCCCCCCCCCNC(=O)Cn3cc(C[C@@H](C)O)nn3)CC2)nc(N2CCN(C(=O)CCCCCCCCCCNC(=O)[C@H](CCCN=C(N)N)n3cc(C[C@@H](C)CC)nn3)CC2)n1	0.3	23.6	-0.7	-8.9	i	-26.4*
COc1cc[n+]([O-])cc1[N+](=O)[O-]	3.4	20.8	/	-8.2	/	i
O=C(CSc1nnc2n1CCCN2)c1ccc([N+](=O)[O-])cc1	18.7*	3.0	0.6	8.8	i	i
CCn1c(NCc2ccccn2)nc2ccccc21	-0.3	-8.3	-1.3	24.0*	i	i
C[n+]1c2n(c3ccccc31)N=C(c1cc(C(C)(C)C)c(O)c(C(C)(C)C)c1)CS2	0.6	8.0	16.2	2.1	100*	i
CCc1c(C)sc2nc(C(C)C)nc(SCC(=O)N3CCc4ccccc4C3)c12	/	/	17.7	/	100*	/
CCC(=NNS(=O)(=O)c1ccc(C)cc1)c1ccc(OC)c(C)c1	-0.3	18.9	/	-13.5	/	/
COc1cccc(OCC(=O)NNC(=S)Nc2ccc(Cl)cc2Cl)c1	9.2	12.1	0.5	-10.7	100*	i
Cc1ccc(S(=O)(=O)N/N=C/c2cccc([N+](=O)[O-])c2)cc1	0.6	14.0	-0.3	4.9	i	i
O=C(CSc1nncn1-c1ccccc1)Nc1cc(Cl)cc(Cl)c1	0.5	5.1	3.7	-15.8	25*	i
COc1ccccc1NC(=O)CN(c1ccccc1C)S(C)(=O)=O	1.1	22.7	1.2	-9.6	i	i
O=C(c1cccs1)N1CCN(Cc2nc(-c3ccccc3)no2)CC1	0.6	-11.2	/	6.8	/	/
SMILES	CHO-K1 Ca ag	CHO-K1 Ca PAM	NTR1 ag	CHO-K1 Ca antag	TMEM16A inh	ANO1 activ
COc1ccc(OC)c2sc(N(CCN(C)C)C(=O)c3ccc4ccccc4c3)nc12	0.4	15.8	0.5	-7.4	i	i
CC(=O)Nc1cccc(C(=O)OCC(=O)NC2CCCCCCC2)c1	15.1*	-10.3	2.7	-13.8	/	i
COc1ccc(S(=O)(=O)Nc2ccccc2-c2nnn(CC(=O)Nc3ccccc3OC)n2)cc1	5.0	8.7	0.1	12.8	i	i
COc1cccc(NC(=O)Nc2nnc(CC(=O)NCc3ccccc3)s2)c1	0.6	8.9	-0.8	-9.5	i	-4.89*
CCOC(=O)[C@]12CCC=C1N(Cc1ccco1)C(=O)[C@H](CC(=O)NCCc1ccccc1OC)C2	0.4	3.5	/	-8.5	/	/
CN(C(=O)COC(=O)Cc1ccc(Br)cc1)c1c(N)n(Cc2ccccc2)c(=O)[nH]c1=O	0.5	1.1	/	0.4	/	/
CC(C)NC(=O)Nc1ccc2c(c1)C(=O)N([C@H](C)CO)C[C@H](C)[C@@H](CN(C)Cc1ccc3c(c1)OCO3)OCCCC[C@@H](C)O2	0.9	27.2	/	-13.2	/	/
CN(C)c1ncnc2c1ncn2[C@H]1CN(Cc2ccc3c(c2)OCO3)C[C@@H](CO)O1	0.7	-12.1	/	2.1	/	/
C#CCOCCOCCOCCNc1nc(N2CCN(C(=O)CCCCCCCCCCNC(=O)[C@H]([C@@H](C)CC)n3cc(CCCCCN)nn3)CC2)nc(N2CCN(C(=O)CCCCCCCCCCNC(=O)[C@H]([C@@H](C)CC)n3cc(CCCCN=C(N)N)nn3)CC2)n1	-0.3	-14.1	4.2	-3.8	i	-27.6*
COC(=O)C1=C(C)N(CCCC(=O)O)C(=O)NC1c1ccc(Br)cc1 (stereo unspecified)	0.6	15.5	-2.7	-7.8	i	i
Cc1cc(=O)c2ccc(C(F)(F)F)cc2[nH]1	0.2	10.8	-0.6	-0.7	i	i
O=c1[nH][nH]c2c1[C@H](CCc1cccc(Cl)c1)O[C@H](CCc1ccccc1)C2	0.3	12.7	/	-7.0	/	/
O=C1NC(Cc2ccc(O)cc2)c2nc3ccc(F)cc3c(=O)n2-c2ncccc21 (stereo unspecified)	0.2	-6.6	/	-0.5	/	/
Cc1noc(COc2ccccc2OCC(N)=O)n1	16.2*	19.0	0.7	-1.2	i	i
CCOC(=O)C1(CCOc2ccccc2)CCN(Cc2ccc(OC)cc2)CC1	18.0*	11.3	/	5.4	i	i
O=C(Nc1ccc(S(=O)(=O)N2CCCCC2)cc1)c1ccc(CN2CCc3ccccc3C2)cc1	0.2	-4.0	8.8	33.2*	i	i
CC1(C(=O)NCc2ccc(Cl)cc2)CCN1C(=O)c1cccc(F)c1 (stereo unspecified)	0.2	26.4	/	-17.3	/	/
CCCNC(=O)c1ccc(S(=O)(=O)c2ccc(OC)cc2)c([N+](=O)[O-])c1	16.3*	-5.7	2.0	8.5	i	/
